In PubChem BioAssay AID504467 (National Center for Advancing Translational Sciences (NCATS), 2011):
Hit rate of the full screen: of about 330,000 compounds, about 7,700 (2.3%) were called active. Where a call stands in place of a potency, no number is given. Inconclusive results (about 26%) are left out. The call rests on the fitted dose curve; in most records, active means well fitted inhibition curve with a large enough effect; inconclusive means small, poorly fitted or top-dose-only effect, or effect the other way; inactive means flat fitted curve, though single readings scatter. For the sample, actives were picked, then their nearest neighbours and some compounds at random.
Potency means the concentration at half of the fitted maximal effect.

Experiment: qHTS screen for small molecules that inhibit ELG1-dependent DNA repair in human embryonic kidney (HEK293T) cells expressing luciferase-tagged ELG1; further: nearly all actives have a fitted effect of over 55% in size
Details: HEK293T ELG1-luciferase reporter, luminescence, 16 h, DNA damage induced by 5-fluorouridine; series mostly up to 46.1 µM
Source text: NIH Molecular Libraries Probe Production Network [MLPCN] NIH Chemical Genomics Center [NCGC] MLPCN Grant: 1 R03 MH092164-01 Assay Provider: Kyungjae Myung, NHGRI, NIH Keywords: MLPCN, qHTS, NCGC, genotoxicity, cancer Assay Overview: Cancer cells divide rapidly compared to normal cells in the body. During cell division, cancer cells need to duplicate their genome by DNA replication. The failure of genome duplication leads to cancer cells' death. Therefore, inhibitors of DNA replication could specifically kill cancer cells. Based on this concept, many chemotherapeutic agents were developed and have been used to treat cancer patients. However, there are a limited number of agents available in the clinical setting, and some of those that do exist have low efficacy and severe side effects. Therefore, if we can find the compounds that effectively block DNA replication either by directly damaging DNA or by inhibiting other cellular mechanisms, the options for cancer treatment will be broadened. With this in mind, we developed a quantitative high-throughput ELG1-luciferase reporter gene assay. Small molecules that specifically block ELG1 function in response to DNA damage can be identified by monitoring the suppression of luciferase activity. Since ELG1 defines a pathway for repairing DNA damage, agents blocking ELG1 function can be used to sensitize cancer cells to chemotherapeutic agents whose mechanism of action involves the induction of DNA damage.
Assay Protocol Summary: For genotoxicity screening, 2,000 cells in 4 uL/well were dispensed into white, solid-bottom 1536-well plates using a solenoid-based dispenser. Following transfer of 1 uL 5-Fluorouridine and 23 nL compound or DMSO vehicle by a pin tool, the plates were incubated 16 hr at 37 °C and 5% CO2. 5 ul ONE-Glo (Promega) was then added to each plate and following a 30 min incubation at room temperature, luciferase activity was quantified on a ViewLux CCD-based plate reader.
With `CC1CCCC(NC(=O)c2cc(S(=O)(=O)N3CCCCC3)ccc2Cl)C1C` (centres undefined) the Potency was “inactive”.
With `Cc1ccc(S(=O)(=O)N2CCN(CC(=O)N/N=C/c3cc([N+](=O)[O-])ccc3Cl)CC2)cc1` the Potency was “inactive”.
With `C/C(=N\NC(=O)CNc1cccc2ccccc12)c1ccc(Br)s1` the Potency was “inactive”.
In the case of `O=C(/C=C/c1ccccc1)c1ccccc1O`, the Potency is reported as “inactive”.
For `CC(NC(=O)c1ccccc1F)c1cccc2ccccc12` (centres undefined), the Potency was “inactive”.
For `COc1ccc(/C=C/C(=O)NC(=S)N2CCCC(C(N)=O)C2)cc1` (centres undefined), the Potency was “inactive”.
In the case of `COc1ccc(-c2nnc(SCC(=O)NC3CCCCC3)o2)cc1OC`, the Potency is reported as “inactive”.
In the case of `COc1cc(/C=C/C(=O)N2c3ccccc3Sc3ccc(C(F)(F)F)cc32)cc(OC)c1OC`, the Potency is reported as 9.2 µM (active).
In the case of `CC(=O)c1ccc(N2CCN(C(=O)CCc3ccccc3)CC2)cc1`, the Potency is reported as “inactive”.
For `CN1C2CCC1CC(NC(=O)c1ccc([N+](=O)[O-])cc1)C2` (centres undefined), the Potency was “inactive”.
With `Cc1ccc(C)c(Cn2nnc3c(=O)[nH]c(C(=O)Nc4ccc(F)cc4)nc32)c1` the Potency was “inactive”.
In the case of `COCCn1cnc2c1c(=O)n(Cc1ccc(Br)cc1)c(=O)n2Cc1ccccc1`, the Potency is reported as “inactive”.
With `CC1CCCCC1NC(=O)Cn1cnc2c1c(=O)n(C)c(=O)n2C` (centres undefined) the Potency was “inactive”.
With `CCOc1ccc(C(C(=O)NC2CCCC2)N(C(=O)c2snc(C(N)=O)c2N)C2CCCC2)cc1` (centres undefined) the Potency was “inactive”.
In the case of `O=C1NCC(=O)N(Cc2ccccc2)/C1=C/c1ccccc1`, the Potency is reported as “inactive”.
For `CCNC(=S)N(CCc1c(C)[nH]c2ccc(C)cc12)Cc1ccco1`, the Potency was “inactive”.
With `CCCc1cc(=O)oc2cc(OCC(=O)Nc3ccc(CN4CCOCC4)cc3)c(Cl)cc12` the Potency was “inactive”.
With `Cc1cn(COC/C=C/c2ccccc2)c(=O)[nH]c1=O` the Potency was “inactive”.
With `CCCCNc1nc2c(c(=O)[nH]c(=O)n2C)n1CCOc1ccccc1` the Potency was “inactive”.
For `Oc1ccc2ccccc2c1N=Nc1nccs1`, the Potency was 3.66 µM (active).
With `COc1cc(OC)cc(C(=O)NNC(=O)Cc2cccs2)c1` the Potency was “inactive”.
With `COC(=O)C1CCN(C(=O)NC2CC(=O)N(c3ccc4c(c3)OCCO4)C2)CC1` (centres undefined) the Potency was “inactive”.
With `C=C(C)COc1ccc(-c2nc(N)ncc2-c2ccccc2OC)c(O)c1` the Potency was “inactive”.
With `Cn1c(=O)c2c(SCC(=O)NCC3CCCO3)nc(CC(C)(C)C)nc2n(C)c1=O` (centres undefined) the Potency was “inactive”.
In the case of `C/C(=N\OC(=O)c1ccccc1)c1c(C)nc2cc(C)ccn12`, the Potency is reported as “inactive”.
In the case of `COc1ccc(C(=O)Nc2ccc3nc(N4CCCCC4)cc(C)c3c2)cc1OC`, the Potency is reported as 23.1 µM (active).
In the case of `COCCN1C(=O)C(=O)/C(=C(/O)c2ccc(S(=O)(=O)N3CCCCC3)cc2)C1c1ccc(OC)c(OC)c1` (centres undefined), the Potency is reported as “inactive”.
In the case of `COc1ccc(C(=O)NC2CC(C)(C)Cc3c2cnn3-c2ccccc2C)o1` (centres undefined), the Potency is reported as “inactive”.
In the case of `Cc1cccc2nc(CSc3nc4[nH]ncc4c(=O)n3-c3cccc(Cl)c3)cc(=O)n12`, the Potency is reported as 20.6 µM (active).
In the case of `COc1ccc(CCN2CNc3c(c(=O)n(C)c(=O)n3C)C2)cc1OC`, the Potency is reported as “inactive”.
For `O=C(CN1CCc2ccccc21)NC(c1ccccc1)c1ccccc1`, the Potency was “inactive”.
In the case of `CSc1ccccc1C(=O)OCC(=O)N1CCN(C(C)=O)CC1`, the Potency is reported as “inactive”.
In the case of `Cc1onc(-c2ccc(Cl)cc2)c1-c1ccnn1S(=O)(=O)c1ccc(Cl)cc1`, the Potency is reported as 14.6 µM (active).
In the case of `CCOc1ccc(NC(=O)CSc2nc3c(c(=O)n2-c2ccccc2OC)SCC3)cc1`, the Potency is reported as “inactive”.
In the case of `CCc1nc(N2CCN(c3nc(C)cc(C)n3)CC2)c2oc3ccccc3c2n1`, the Potency is reported as “inactive”.
For `Cc1ccc2nc(NC(=O)C3CCN(S(=O)(=O)c4ccc5c(c4)oc(=O)n5C)CC3)sc2c1`, the Potency was 10.3 µM (active).
With `O=C(NCCCN1CCCCC1)C1CCCN(c2ncnc3c2nc2n3CCCCC2)C1` (centres undefined) the Potency was “inactive”.
For `O=C(OCC(=O)N1CCN(C(=O)c2ccco2)CC1)c1ccc(Cl)c(Cl)c1`, the Potency was “inactive”.
For `CCC(C)Sc1nc2c(c(=O)[nH]c(=O)n2C)n1CC(O)COc1cccc2ccccc12` (centres undefined), the Potency was 8.2 µM (active).
With `COc1ccc(CN2C3CCCC2CC(NC(=O)c2cccc(F)c2)C3)cc1` (centres undefined) the Potency was “inactive”.
With `Cc1ccc(S(=O)(=O)N2CCC(C(=O)OCC(=O)N(C)c3ccccc3)CC2)cc1C` the Potency was “inactive”.
With `CCN(CC(=O)Nc1cc(Cl)ccc1C)C(=O)Cn1c(=O)cnc2ccccc21` the Potency was “inactive”.
For `COc1ccccc1C(=O)NCC(=O)OCC(=O)Nc1nnc(-c2ccccc2)o1`, the Potency was “inactive”.
With `COc1ccc2cc(S(=O)(=O)Nc3ccccn3)ccc2c1` the Potency was “inactive”.
With `COc1ccc(C(C(=O)NC(C)(C)C)N(Cc2ccc(F)cc2)C(=O)CCC(=O)Nc2cc(C)on2)cc1` (centres undefined) the Potency was “inactive”.
In the case of `CC1CC(=O)Nc2ccccc2N1C(=O)COc1ccc2cc(Br)ccc2c1` (centres undefined), the Potency is reported as “inactive”.
For `Cc1cccc(Nc2ccccc2C(=O)NCc2ccco2)c1C`, the Potency was “inactive”.
For `COc1ccc(NC(=S)NCc2cccs2)c(OC)c1`, the Potency was “inactive”.
For `CCn1nc(C(=O)NNC(=O)C2CSC3(C)CCC(=O)N23)c2ccccc2c1=O` (centres undefined), the Potency was “inactive”.
With `O=C(COC(=O)c1c2c(nc3ccccc13)CCCC2)c1ccc(Br)s1` the Potency was “inactive”.
In the case of `O=C(O)c1cnn2c(C(F)(F)F)cc(-c3ccccc3)nc12`, the Potency is reported as “inactive”.
With `CCOC(=O)c1nc(Nc2ccc(C(=O)OC)cc2)c2ccccc2n1` the Potency was 4.11 µM (active).
In the case of `COc1ccc(CCNC(=O)C2CCCN(S(=O)(=O)c3ccc(OC)cc3)C2)cc1` (centres undefined), the Potency is reported as “inactive”.
With `CCC(=O)Nc1nc(C)c(C(=O)Nc2cccc(Cl)c2)s1` the Potency was “inactive”.
With `Cc1c(C(=O)Nc2ccccc2Cl)oc2ccc(S(=O)(=O)N3CCC4(CC3)OCCO4)cc12` the Potency was 3.66 µM (active).
With `Brc1ccc2ncnc(NCc3cccnc3)c2c1` the Potency was 8.2 µM (active).
With `Cc1onc(-c2ccccc2)c1C(=O)N=C(N)c1ccc(Cl)cc1` the Potency was “inactive”.
For `CC(C)n1cnc2c(NCc3ccccc3)cc(OCC3CCN(C)CC3)cc21`, the Potency was “inactive”.
For `Cn1cc(/C=C/c2nc3ccccc3c(=O)n2-c2cccc([N+](=O)[O-])c2)c2ccccc21`, the Potency was “inactive”.
For `CCc1cccc(NC(=O)CCC(=O)O)c1`, the Potency was “inactive”.
For `CCCCn1c(SCC(=O)NCCc2ccc(OC)c(OC)c2)nc2c1c(=O)n(C)c(=O)n2C`, the Potency was “inactive”.
With `COc1cccc(CNS(=O)(=O)c2ccc3c(c2)N(C(C)=O)CCS3)c1` the Potency was “inactive”.
With `O=C(CSc1nnc(-c2cccs2)n1-c1ccccc1)NCc1ccco1` the Potency was “inactive”.
In the case of `O=C(CN1CCCCC1)N1c2ccccc2Sc2ccc(C(F)(F)F)cc21`, the Potency is reported as “inactive”.
In the case of `COc1cc(C(=O)Nc2oc(-c3ccccc3)c(-c3ccccc3)c2C#N)cc(OC)c1OC`, the Potency is reported as 23.1 µM (active).
For `COc1ccc(NC(=O)CN(C)C(=O)c2cc(-c3ccc(C)o3)nc3ccccc23)cc1`, the Potency was 20.6 µM (active).
With `COc1cc(SC)ccc1C(=O)N(Cc1ccccc1)c1ccccc1` the Potency was “inactive”.
For `C=C(C)C(=O)Nc1cccc(C(C)=O)c1`, the Potency was “inactive”.
In the case of `CSc1cccc(NC(=O)CN2C(=O)COc3ccc(S(=O)(=O)N4CCOCC4)cc32)c1`, the Potency is reported as “inactive”.
In the case of `O=C(CSCc1ccc(Cl)cc1)N1CCN(Cc2ccc3c(c2)OCO3)CC1`, the Potency is reported as 20.6 µM (active).
For `O=C(Nc1ccncc1)c1c(F)cccc1F`, the Potency was 6.51 µM (active).
With `COc1ccc(C(=O)c2c3ccc([N+](=O)[O-])cc3[n+]([O-])n2CCCN)cc1` the Potency was “inactive”.
In the case of `COc1cccc(CNC(=O)C2CCCN(S(=O)(=O)N3CC(C)CC(C)C3)C2)c1` (centres undefined), the Potency is reported as “inactive”.
In the case of `Cn1cc(CCC(=O)NC2CC2)c2ccccc21`, the Potency is reported as “inactive”.
With `Cc1cccc(Cn2c(N3CCN(c4ccccc4)CC3)nc3c2c(=O)n(C)c(=O)n3C)c1` the Potency was “inactive”.
For `CNC(=O)c1ccsc1NC(=O)c1ccc(S(=O)(=O)N2CCc3ccccc32)cc1`, the Potency was 18.4 µM (active).
In the case of `CNC(=O)c1ccc(NC(=O)c2cccc(C(F)(F)F)c2)cc1`, the Potency is reported as “inactive”.
In the case of `CCN(CC(=O)Nc1ccc(C)c(S(=O)(=O)N(C)C)c1)Cc1ccccc1`, the Potency is reported as “inactive”.
In the case of `Cc1nnnn1/C(=C\c1ccccc1)C(=O)OCC(=O)N1CC2(C)CC1CC(C)(C)C2` (centres undefined), the Potency is reported as 20.6 µM (active).
With `CCOC(=O)c1cccc(NC(=O)CCc2c(C)nc3ncnn3c2C)c1` the Potency was “inactive”.
In the case of `O=C(c1cccc(C(=O)N2CCN(c3ccc(F)cc3)CC2)c1)N1CCN(c2ccc(F)cc2)CC1`, the Potency is reported as 18.4 µM (active).
With `COc1ccc(NC(=O)CN(Cc2ccccc2)S(C)(=O)=O)cc1OC` the Potency was “inactive”.
With `COc1cc(C(=O)NCc2ccc(-n3cccc3)cc2)cc(OC)c1OC` the Potency was “inactive”.
In the case of `CC1CCCCC1NC(=O)NC(=O)COC(=O)C1=NN(c2ccccc2)C(=O)CC1` (centres undefined), the Potency is reported as “inactive”.
For `O=c1oc2ccccc2c(NC2CCCCC2)c1NS(=O)(=O)c1ccc(Cl)cc1`, the Potency was “inactive”.
With `Nc1ccc(Oc2ccc(Cl)cc2)cc1` the Potency was “inactive”.
In the case of `CC1=C/C(=N\S(=O)(=O)c2ccccc2)C(C(C)C)=CC1=O`, the Potency is reported as “inactive”.
For `CC(C)c1ccc(Cc2nnc(NCCCO)[nH]c2=O)cc1`, the Potency was “inactive”.
In the case of `O=C(CSc1nc2nccnc2c(=O)n1Cc1cccs1)Nc1ccccc1F`, the Potency is reported as “inactive”.
With `O=c1ccc(S(=O)(=O)N2CCCC2)cn1Cc1nc(-c2ccccc2)no1` the Potency was “inactive”.
With `COC(=O)c1ccc(CN2CCCC(C(=O)Nc3cccc(-n4cnnn4)c3)C2)cc1` (centres undefined) the Potency was 16.4 µM (active).
With `Cc1cccc(N2C(=O)N3[C@H](c4ccc(F)cc4)[C@@H]4C(=O)N(C5CCCCC5)C(=O)[C@@H]4[C@]3(Cc3ccccc3)C2=O)c1` the Potency was “inactive”.
In the case of `Cc1[nH]c(=O)c(C(=O)/C=C/c2ccccc2)c2c1CCCC2`, the Potency is reported as 8.2 µM (active).
With `Cc1nn(-c2ccccc2)c(C)c1NC(=O)CCl` the Potency was “inactive”.
